{"source": "PubChem BioAssay AID1508602", "about": "(The Scripps Research Institute Molecular Screening Center, 2020)", "note": "Screen size: about 650,000 compounds; about 6,800 (1%) were called active. Cut-off read from the data, not from the text of the source: active = activation above about 4.9%; inactive = the rest. Shown is part of a subset that was picked to be rich in actives."}
{"target": "G-protein coupled receptor 151 (Homo sapiens) (UniProt Q8TDV0)", "sequence (Q8TDV0 whole entry, looked up)": "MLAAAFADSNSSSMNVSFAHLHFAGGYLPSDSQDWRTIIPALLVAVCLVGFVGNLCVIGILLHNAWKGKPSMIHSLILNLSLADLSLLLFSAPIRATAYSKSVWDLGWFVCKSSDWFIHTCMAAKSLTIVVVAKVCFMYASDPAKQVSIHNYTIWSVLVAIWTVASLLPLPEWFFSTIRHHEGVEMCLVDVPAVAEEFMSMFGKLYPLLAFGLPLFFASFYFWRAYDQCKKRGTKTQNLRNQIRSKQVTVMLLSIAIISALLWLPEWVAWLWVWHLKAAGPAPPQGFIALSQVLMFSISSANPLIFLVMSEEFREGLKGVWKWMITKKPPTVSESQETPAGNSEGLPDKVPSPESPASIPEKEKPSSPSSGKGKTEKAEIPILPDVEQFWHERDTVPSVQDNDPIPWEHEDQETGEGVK", "assay": "activators of human GPR151, primary screen, cell-based, PathHunter beta-arrestin, luminescence (AID 1508602);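 note: 0% = median of compound wells and 100% = cells with positive control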", "conditions": "PathHunter beta-arrestin GPR151 cells, at 11.2 µM, stronger effect = higher value"}
{"molecule": "O=C(COc1ccc([N+](=O)[O-])cc1)Nc1cccc(Br)c1", "activation": "0.574% (inactive)"}
{"molecule": "CCCCOC(=O)C1=C(C)NC2=C(C(=O)CCC2)C1c1cccc([N+](=O)[O-])c1", "note": "(stereo not given)", "activation": "6.33% (active)"}
{"molecule": "c1ccc(-c2ccccc2OCCNCCN2CCOCC2)cc1", "activation": "-0.471% (inactive)"}
{"molecule": "COc1cc(NC(=O)c2sc3ncnc(N4CCCCC4)c3c2C)cc(OC)c1OC", "activation": "5.99% (active)"}
{"molecule": "Fc1ccccc1OCCSc1nc2ccccc2o1", "activation": "4.92% (active)"}
{"molecule": "COc1ccc(NCN2C(=O)c3cc(Cl)c(Cl)cc3C2=O)cc1", "activation": "-1.71% (inactive)"}
{"molecule": "COc1c(Cl)ccc(Cl)c1C(=O)Nc1cc(C)cc(C)c1", "activation": "0.289% (inactive)"}
{"molecule": "CCOc1ccc(/C(O)=C2/C(=O)C(=O)N(CCN(CC)CC)C2c2ccc(C)cc2)c(C)c1", "note": "(stereo not given)", "activation": "0.496% (inactive)"}
{"molecule": "Cc1cc2c(c(=O)o1)C(c1cccc(OCc3c(F)cccc3Cl)c1)C(C#N)=C(N)O2", "note": "(stereo not given)", "activation": "1.06% (inactive)"}
{"molecule": "CCC(C(=O)N1CCCCC1)n1c(C)c2cnn(-c3ccccc3)c(=O)c2c1C", "note": "(stereo not given)", "activation": "5.32% (active)"}
{"molecule": "C=CCn1c(SCC(=O)NCc2ccco2)nc2sc3c(c2c1=O)CCC(C)C3", "note": "(stereo not given)", "activation": "-1.7% (inactive)"}
{"molecule": "Fc1cccc(C2=NC3(CCCC3)NC2=S)c1", "activation": "1.94% (inactive)"}
{"molecule": "O=C(NCCc1ccsc1)c1ccccc1Cl", "activation": "-3.26% (inactive)"}
{"molecule": "O=C(NCc1ccc(Cl)cc1)C(=O)NC1CCCCCC1", "activation": "1.92% (inactive)"}
{"molecule": "COc1ccc(NC(=O)c2cc(S(=O)(=O)N3CCCCC3)ccc2F)cc1", "activation": "-0.423% (inactive)"}
{"molecule": "COc1ccc(OCC(=O)NCC(F)(F)F)c([N+](=O)[O-])c1", "activation": "1.07% (inactive)"}
{"molecule": "O=C(N/N=C/c1cccc(Cl)c1Cl)c1cccs1", "activation": "10.6% (active)"}
{"molecule": "CCN1CCCC1CNc1nc(=S)[nH]c2ccccc12", "note": "(stereo not given)", "activation": "9.1% (active)"}
{"molecule": "C#CCOc1ccc(Br)cc1/C=C1\\NC(=S)N(C)C1=O", "activation": "5.86% (active)"}
{"molecule": "COc1cccc(NC(=O)N2CCc3nc(-c4ccncc4)nc(N4CCCCC4)c3C2)c1", "activation": "-2.11% (inactive)"}
{"molecule": "COc1ccc(C(=O)COC(=O)c2ccc3ccccc3n2)c(OC)c1", "activation": "-0.989% (inactive)"}
{"molecule": "Cc1ccccc1-c1nc(SCC(=O)NCCc2ccccc2)c2c(=O)n(C)c(=O)n(C)c2n1", "activation": "-0.395% (inactive)"}
{"molecule": "COc1ccc(NC(=O)Cc2ccc(C)cc2)cc1", "activation": "-2.5% (inactive)"}
{"molecule": "COc1ccc(C2(C(=O)Nc3ccc(C(=O)NCc4ccccc4)cc3)CCOCC2)cc1", "activation": "0.34% (inactive)"}
{"molecule": "Cc1[nH]nc(Nc2cccc(C(F)(F)F)c2)c1[N+](=O)[O-]", "activation": "0.158% (inactive)"}
{"molecule": "Cc1nnc(SCC(=O)Nc2cccc(Cl)c2)[nH]c1=O", "activation": "0.326% (inactive)"}
{"molecule": "COc1cc(Nc2cc(N3CCN(c4ccc(F)cc4)CC3)c3noc4c3c2C(=O)c2ccccc2-4)cc(OC)c1OC", "activation": "5.65% (active)"}
{"molecule": "COc1ccccc1N=Cc1cccc(O)c1O", "activation": "-0.891% (inactive)"}
{"molecule": "CC(C)(C)OC(=O)N1CCC[C@H]1C(=O)c1cccnc1", "activation": "0.241% (inactive)"}
{"molecule": "COc1ccc(C(=O)NCC(=O)O)cc1[N+](=O)[O-]", "activation": "-1.88% (inactive)"}
{"molecule": "COc1ccc(OC)c(NC(=S)Nc2ccccn2)c1", "activation": "9.49% (active)"}
{"molecule": "COc1ccc(/C=C(\\C#N)C(=O)Nc2cccc(S(=O)(=O)N3CCCCC3)c2)cc1", "activation": "6.12% (active)"}
{"molecule": "CCOc1ccc(CCn2c(-c3ccccc3)cn3c4c(=O)n(C)c(=O)n(C)c4nc23)cc1OCC", "activation": "0.226% (inactive)"}
{"molecule": "CC(C)N(CCNc1cc(N2CCOCC2)ncn1)C(C)C", "activation": "-0.393% (inactive)"}
{"molecule": "COc1cccc(/C=N/NC(=O)CSc2nc(C)cc(C)n2)c1OC", "activation": "1.66% (inactive)"}
{"molecule": "Cc1cccc(C)c1-n1c(=S)sc2c(=O)n(-c3cccc(Cl)c3)c(SCc3cccc([N+](=O)[O-])c3)nc21", "activation": "-0.958% (inactive)"}
{"molecule": "CCOC1=C/C(=C/c2c(N)n3nc(N4CCCC4)sc3nc2=O)C=CC1=O", "activation": "-1.93% (inactive)"}
{"molecule": "CCn1c(NCCO)nc2ccccc21", "activation": "1.96% (inactive)"}
{"molecule": "CC[n+]1cc(C)ccc1/C=C/c1ccc(N(C)C)cc1", "activation": "5.25% (active)"}
{"molecule": "Cc1nc2nc(SCc3c(F)cccc3Cl)nn2c(C)c1Cc1c(F)cccc1Cl", "activation": "0.427% (inactive)"}
{"molecule": "CC12CCC(C(=O)Nc3c(Cl)cccc3Cl)(CC1=O)C2(C)C", "note": "(stereo not given)", "activation": "-0.214% (inactive)"}
{"molecule": "Cc1[nH][nH]c(=O)c1C(c1ccc(-c2ccc(F)cc2[N+](=O)[O-])o1)c1c(C)[nH][nH]c1=O", "activation": "6.05% (active)"}
{"molecule": "Cc1ccc2c(CC(=O)N3CCc4ccccc4C3)cc(=O)oc2c1", "activation": "-1.02% (inactive)"}
{"molecule": "COCCNC(=O)c1cnn2c(C)c(Cc3ccc(Cl)cc3)c(C)nc12", "activation": "0.41% (inactive)"}
{"molecule": "CC(=O)c1c(C)[nH]c(C(=O)N2CCN(c3ccc(Cl)cc3)CC2)c1C", "activation": "5.19% (active)"}
{"molecule": "Cc1c(C(=O)Oc2ccccc2)sc2ncn(Cc3ccccc3F)c(=O)c12", "activation": "1.05% (inactive)"}
{"molecule": "O=C(COc1ccc([N+](=O)[O-])cc1)Nc1ccc2oc(-c3cccc(F)c3)nc2c1", "activation": "6.49% (active)"}
{"molecule": "CC1CCCN(C(=O)NCc2noc3ccccc23)C1", "note": "(stereo not given)", "activation": "-1.14% (inactive)"}
{"molecule": "CCc1nc(N2CCC(C(=O)O)CC2)c2oc3ccccc3c2n1", "activation": "-2.33% (inactive)"}
{"molecule": "COc1cc(/C=N/NC(=O)c2cccs2)cc(OC)c1OC", "activation": "-1.73% (inactive)"}
{"molecule": "CCN(CC)C(=O)C1CCCN(c2cc(N)nc(N)n2)C1", "note": "(stereo not given)", "activation": "6.79% (active)"}
{"molecule": "c1ccc(-c2ccccc2OCCCCNCCN2CCOCC2)cc1", "activation": "0.194% (inactive)"}
{"molecule": "CCOC(=O)c1c(NC(=O)CSc2nc3ccccc3[nH]2)sc2c1CCC2", "activation": "-0.467% (inactive)"}
{"molecule": "CCCCc1ccc(-c2nc(C=Nc3ccc(C(C)=O)cc3)c(O)o2)cc1", "activation": "-0.204% (inactive)"}
{"molecule": "CCOc1ccc(/C=C2N=C(/C=C\\c3cccc([N+](=O)[O-])c3)OC/2=O)cc1", "activation": "-1.22% (inactive)"}
{"molecule": "COc1cc(Br)cc(/C=N/NC(=O)c2cc(-c3ccccc3)n[nH]2)c1O", "activation": "3.1% (inactive)"}
{"molecule": "COc1cc(S(=O)(=O)NCCN2CCOCC2)ccc1Br", "activation": "-1.15% (inactive)"}
{"molecule": "Fc1ccc(C2Oc3ccc(Cl)cc3C3CC(c4cccs4)=NN32)cc1", "note": "(stereo not given)", "activation": "0.238% (inactive)"}
{"molecule": "O=C(NCCc1ccc(O)cc1)c1cccc(Nc2ccncn2)n1", "activation": "-1.69% (inactive)"}
{"molecule": "O=C(Nc1ccccc1)c1ccc2nc(Br)sc2c1", "activation": "-4.09% (inactive)"}
{"molecule": "CN(C)CCNC(=O)C(=O)NCC1OCCCN1S(=O)(=O)c1ccc(F)cc1", "note": "(stereo not given)", "activation": "-0.149% (inactive)"}
{"molecule": "CCc1ccc(NS(=O)(=O)c2ccc(Cl)cc2)cc1", "activation": "5.43% (active)"}
{"molecule": "Cc1cccc(CN2CCC(n3nccc3NC(=O)C(C)(C)C)CC2)c1", "activation": "-0.39% (inactive)"}
{"molecule": "COc1cccc(NC(=O)CCCOc2ccc(C)cc2)c1", "activation": "0.676% (inactive)"}
{"molecule": "O=C(O)CCC(=O)N1N=C(c2ccc(O)cc2)CC1c1ccc(Br)cc1", "note": "(stereo not given)", "activation": "0.932% (inactive)"}
{"molecule": "COc1ccc(C(=O)NCCc2ccc(F)cc2)cc1[N+](=O)[O-]", "activation": "0.474% (inactive)"}
{"molecule": "CCN1C(=O)S/C(=C/c2cccc(C(F)(F)F)c2)C1=O", "activation": "1.18% (inactive)"}
{"molecule": "CC(NC(=O)C12CC3CC(CC(C3)C1)C2)c1ccccc1", "note": "(stereo not given)", "activation": "1.54% (inactive)"}
{"molecule": "COc1ccc(-c2noc(N3CCCC(C(=O)NCCCN4CCC(C)CC4)C3)n2)cc1", "note": "(stereo not given)", "activation": "-1.28% (inactive)"}
{"molecule": "Cc1ccc(C)c(NC(=O)CN(C)S(=O)(=O)c2ccc3nc(-c4ccccc4)[nH]c3c2)c1", "activation": "-2.02% (inactive)"}
{"molecule": "CCCCn1c(N)c(N(CC(C)C)C(=O)CCC(=O)O)c(=O)[nH]c1=O", "activation": "-0.868% (inactive)"}
{"molecule": "CC(C)c1nc(CNC(=O)Cn2nnnc2CN2C[C@@H](C)O[C@@H](C)C2)cs1", "activation": "0.432% (inactive)"}
{"molecule": "CCN1C(=O)CC(C(=O)OC)C12CCN(Cc1ccc(OC)c(OC)c1)CC2", "note": "(stereo not given)", "activation": "2.97% (inactive)"}
{"molecule": "COc1cccc(NC(=O)c2cc([N+](=O)[O-])ccc2NC(=O)CNCc2cccnc2)c1", "activation": "-1.03% (inactive)"}
{"molecule": "Cn1c(=O)c2c(nc(SCC(=O)O)n2Cc2ccc(F)cc2)n(C)c1=O", "activation": "8.98% (active)"}
{"molecule": "NC(=O)NC(=O)COC(=O)/C=C/c1ccccc1Cl", "activation": "1.72% (inactive)"}
{"molecule": "O=C(CN(c1cccc([N+](=O)[O-])c1)S(=O)(=O)c1ccccc1)N1CCOCC1", "activation": "0.197% (inactive)"}
{"molecule": "Cc1ccc(C)c(NC(=O)C(Cc2ccccc2)N2C(=O)c3cccc([N+](=O)[O-])c3C2=O)c1", "note": "(stereo not given)", "activation": "1.63% (inactive)"}
{"molecule": "O=C1NC(=O)C(=Cc2cc([N+](=O)[O-])cc(Br)c2O)C(=O)N1", "activation": "0.835% (inactive)"}
{"molecule": "CCOCCc1nnc(NC(=O)CC(C)(C)C)s1", "activation": "-0.508% (inactive)"}
{"molecule": "CC(Nc1ccc(-c2cccc(C=O)c2)cn1)c1ccc(F)cc1", "note": "(stereo not given)", "activation": "3.31% (inactive)"}
{"molecule": "O=C(Nc1ccc(Br)cc1Cl)N1CCN(c2ncccn2)CC1", "activation": "-0.59% (inactive)"}
{"molecule": "O=C(NCCO)c1cnc(NC2CCN(Cc3ccccc3)CC2)s1", "activation": "7.19% (active)"}
{"molecule": "COc1ccc(NC(=O)c2sc3ncnc(N4CCCCC4)c3c2C)cc1OC", "activation": "0.695% (inactive)"}
{"molecule": "COc1cc(/C=N/n2nnnc2N)ccc1OCCC(C)C", "activation": "1.35% (inactive)"}
{"molecule": "COc1ccc(N2C(=O)C(Cl)=C(Nc3ccc(C)cc3)C2=O)cc1", "activation": "5.51% (active)"}
{"molecule": "O=C(CC1=CCCCC1)NCC1Cc2cc(F)cc(-c3cncnc3)c2O1", "note": "(stereo not given)", "activation": "-1.03% (inactive)"}
{"molecule": "COc1ccc(/C(O)=C2/C(=O)C(=O)N(CCCC(=O)O)C2c2ccc(O)cc2)cc1", "note": "(stereo not given)", "activation": "0.777% (inactive)"}
{"molecule": "FC(F)(F)c1cccc(CNc2nc(Nc3ccc(N4CCOCC4)cc3)nc3c2ncn3-c2ccsc2)c1", "activation": "0.773% (inactive)"}
{"molecule": "Nc1nc(NC(=O)/C=C/c2ccc(Cl)cc2)nn1-c1ccccc1", "activation": "0.321% (inactive)"}
